This is an account of results in PubChem BioAssay (NCATS).

Unmarked numbers belong to inactive results. Records with an inconclusive call do not appear. Calls of active or inactive are those of the source. Unless noted, calls follow the shape of the dose curve; as a rule, active = well fitted curve in the direction sought with a large enough effect; inconclusive = small, poorly fitted or top-dose-only effect, or another doubt; inactive = no such curve, though single readings can be large; an effect the other way counts as inactive or inconclusive.

Assay [1] is described as follows: qHTS for Inhibitors of Plasmodium falciparum (DD2) proliferation (AID 504314). Also: potency is read from the fitted curve at half-maximal effect.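 As to activity, negative = inhibition: parasite DNA measured by SYBR Green fluorescence after red cell lysis; plate controls were DMSO vehicle for no effect and artemisinin wells for full effect.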 The essentials: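 P. falciparum Dd2 is grown in erythrocytes with test compound for 72 h at 37C under 5% CO2. Growth is scored by SYBR Green I fluorescence after detergent lysis, relative to artemisinin (0.29 uM) and DMSO controls.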
Assay [2] is described as follows: qHTS for Inhibitors of Plasmodium falciparum (7G8) proliferation (AID 504316). Also: nearly all actives have a fitted effect of over 65% in size. Also: potency is read from the fitted curve at half-maximal effect.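 As to activity change, negative = inhibition: series mostly up to about 6.7 µM; 0% = DMSO vehicle and -100% = 0.29 µM artemisinin full kill.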 The essentials: (§1)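 Parasite growth measured as SYBR Green DNA fluorescence (ex 485, em 535 nm) after overnight lysis following 72 h culture at 37 °C, 0.3% parasitemia, 2.5% hematocrit. Values normalized against DMSO and 0.29 uM artemisinin controls, with plate-stack correction.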
The nature of assay [3]: qHTS for Inhibitors of Plasmodium falciparum (HB3) proliferation (AID 504318). Also: nearly all actives have a fitted effect of over 60% in size. Also: potency is read from the fitted curve at half-maximal effect.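 As to activity change, negative = inhibition: 0% = DMSO vehicle and -100% = artemisinin control.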 A digest of the protocol: as §1
A general note: In qHTS, concentration-response curves come from the screen itself.

Assay [4] has as its target Atrial natriuretic peptide receptor 1 (Homo sapiens) (UniProt P16066). Kind of assay: Natriuretic polypeptide receptor (hNpr1) antagonism - Pilot CMLD screen (AID 1347052; calls by dose curve;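 also: HEK293 cells with hNpr1 stimulated by hNppA peptide at 0.1 nM; cGMP level read as GloSensor luciferase luminescence after agonist stimulation; series mostly up to about 9.2 µM; % is scaled to controls: 0 for no effect and ±100 for the full control effect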).
Assay [5] in a line: qHTS for Inhibitors of Plasmodium falciparum (CP250) proliferation (AID 504320). Also: potency is read from the fitted curve at half-maximal effect.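 As to activity change, negative = inhibition: plate controls were DMSO vehicle for no effect and 0.29 µM artemisinin control for full effect.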 The essentials:
as §1

The target in assay [6] is Cytochrome P450 3A4 (Homo sapiens) (UniProt P08684). Kind of assay: qHTS Assay for Inhibitors and Substrates of Cytochrome P450 3A4 (AID 884). Also: potency is read from the fitted curve at half-maximal effect; nearly all actives have a fitted effect of over 50% in size. The essentials:
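Luminescent readout of luciferin produced by CYP3A4 (20 nM) dealkylation of Luciferin-PPXE, 25 uM (its KM). NADPH-driven reaction ran 60 min at RT after 10 min compound preincubation; data scaled to 57 uM ketoconazole as 100% inhibition.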

Assay [7] shares this target. The assay is described as follows: qHTS Assay for Activators of Cytochrome P450 3A4 (AID 885). Also: nearly all actives have a fitted effect of over 65% in size. The essentials: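 CYP3A4 activity: Luciferin-PPXE O-dealkylation, 25uM substrate, 200mM KPO4, RT throughout. Read-out is luciferase luminescence; higher values reflect activation.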
Assay [8] can be described thus: qHTS for Inhibitors of Plasmodium falciparum (GB4) proliferation (AID 504315).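 Also: 0% = DMSO vehicle and -100% = 0.29 µM artemisinin control; nearly all actives have a fitted effect of over 50% in size.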 The essentials: as §1
In assay [9] the target is Cytochrome P450 2C9 (Homo sapiens) (UniProt P11712). Kind of assay: qHTS Assay for Inhibitors and Substrates of Cytochrome P450 2C9 (AID 883). Also: nearly all actives have a fitted effect of over 60% in size. Also: potency is read from the fitted curve at half-maximal effect. As to activity change, negative = inhibition: % is scaled to controls: 0 for no effect and ±100 for the full control effect. The essentials: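 Turnover of Luciferin-H (100uM, KM) by 10nM human CYP2C9 was measured over 60 min at 37C with NADPH regeneration; inhibitors and some substrates reduce luminescence. Data normalized to sulphaphenazole 57uM.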
For assay [10], the target named is Cytochrome P450 2C19 (Homo sapiens) (UniProt P33261). Kind of assay: qHTS Assay for Inhibitors and Substrates of Cytochrome P450 2C19 (AID 899). Also: potency is read from the fitted curve at half-maximal effect; nearly all actives have a fitted effect of over 60% in size. The essentials: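 Reactions contain 5nM enzyme, 10uM Luciferin-H EGE (KM) and 50mM KPO4; compound preincubates 10 min at 37C, NADPH regeneration starts turnover for 60 min. Luminescence after detection reagent gives activity.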
Chain of Cytochrome P450 2C19 (Homo sapiens) (P33261 whole entry, looked up): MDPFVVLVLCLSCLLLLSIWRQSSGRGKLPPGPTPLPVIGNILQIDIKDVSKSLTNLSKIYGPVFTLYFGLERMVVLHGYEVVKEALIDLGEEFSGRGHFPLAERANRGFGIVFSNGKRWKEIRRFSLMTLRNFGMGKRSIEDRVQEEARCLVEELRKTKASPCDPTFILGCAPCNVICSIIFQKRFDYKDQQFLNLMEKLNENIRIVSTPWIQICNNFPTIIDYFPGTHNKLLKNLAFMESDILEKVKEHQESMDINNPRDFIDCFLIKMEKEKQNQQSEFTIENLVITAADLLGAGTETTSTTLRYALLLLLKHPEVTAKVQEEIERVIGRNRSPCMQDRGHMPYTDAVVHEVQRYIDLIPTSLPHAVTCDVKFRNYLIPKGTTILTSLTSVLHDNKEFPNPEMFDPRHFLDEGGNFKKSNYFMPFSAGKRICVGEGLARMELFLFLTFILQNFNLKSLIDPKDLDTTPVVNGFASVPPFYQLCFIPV

Chain of Atrial natriuretic peptide receptor 1 (Homo sapiens) (P16066 whole entry, looked up): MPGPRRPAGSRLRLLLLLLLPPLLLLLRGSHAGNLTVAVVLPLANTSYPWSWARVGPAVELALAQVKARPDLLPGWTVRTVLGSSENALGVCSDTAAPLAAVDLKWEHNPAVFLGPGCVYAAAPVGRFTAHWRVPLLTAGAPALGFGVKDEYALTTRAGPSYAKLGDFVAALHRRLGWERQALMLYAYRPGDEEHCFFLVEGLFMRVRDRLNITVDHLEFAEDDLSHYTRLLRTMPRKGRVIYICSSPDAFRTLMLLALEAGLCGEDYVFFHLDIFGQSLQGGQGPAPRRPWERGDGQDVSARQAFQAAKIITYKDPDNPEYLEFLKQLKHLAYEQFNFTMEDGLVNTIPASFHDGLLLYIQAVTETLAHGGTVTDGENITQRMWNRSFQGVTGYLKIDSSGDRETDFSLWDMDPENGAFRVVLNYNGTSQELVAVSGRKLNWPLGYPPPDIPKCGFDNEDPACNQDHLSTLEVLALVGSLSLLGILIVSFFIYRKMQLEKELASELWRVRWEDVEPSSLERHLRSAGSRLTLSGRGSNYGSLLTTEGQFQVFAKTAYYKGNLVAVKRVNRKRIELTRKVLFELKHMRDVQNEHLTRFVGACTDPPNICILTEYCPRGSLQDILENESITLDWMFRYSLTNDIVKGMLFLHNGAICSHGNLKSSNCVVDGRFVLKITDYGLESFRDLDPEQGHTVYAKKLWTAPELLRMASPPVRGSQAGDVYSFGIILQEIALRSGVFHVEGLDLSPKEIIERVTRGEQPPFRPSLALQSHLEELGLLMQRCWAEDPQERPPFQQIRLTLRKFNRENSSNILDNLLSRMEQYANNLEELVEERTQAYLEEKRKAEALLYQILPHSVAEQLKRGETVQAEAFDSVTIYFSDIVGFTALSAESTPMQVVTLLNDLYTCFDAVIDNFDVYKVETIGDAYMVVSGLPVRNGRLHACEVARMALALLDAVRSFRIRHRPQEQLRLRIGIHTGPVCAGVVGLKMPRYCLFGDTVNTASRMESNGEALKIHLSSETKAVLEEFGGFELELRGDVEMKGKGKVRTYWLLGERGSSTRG
Chain of Cytochrome P450 3A4 (Homo sapiens) (P08684 whole entry, looked up): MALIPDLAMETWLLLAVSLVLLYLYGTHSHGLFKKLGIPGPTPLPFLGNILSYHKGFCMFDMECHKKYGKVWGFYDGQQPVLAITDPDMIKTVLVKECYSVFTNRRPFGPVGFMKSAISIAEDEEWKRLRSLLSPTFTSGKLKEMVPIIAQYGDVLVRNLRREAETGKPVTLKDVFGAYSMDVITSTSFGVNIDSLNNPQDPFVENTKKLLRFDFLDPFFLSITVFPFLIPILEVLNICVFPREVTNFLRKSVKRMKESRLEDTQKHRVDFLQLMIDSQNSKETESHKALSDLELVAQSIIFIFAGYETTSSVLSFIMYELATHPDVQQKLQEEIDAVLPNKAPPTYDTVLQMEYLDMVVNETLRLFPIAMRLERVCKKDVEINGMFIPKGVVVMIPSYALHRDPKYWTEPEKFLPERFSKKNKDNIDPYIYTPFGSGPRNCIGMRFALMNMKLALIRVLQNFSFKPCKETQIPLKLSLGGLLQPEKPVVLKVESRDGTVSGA
Chain of Cytochrome P450 2C9 (Homo sapiens) (P11712 whole entry, looked up): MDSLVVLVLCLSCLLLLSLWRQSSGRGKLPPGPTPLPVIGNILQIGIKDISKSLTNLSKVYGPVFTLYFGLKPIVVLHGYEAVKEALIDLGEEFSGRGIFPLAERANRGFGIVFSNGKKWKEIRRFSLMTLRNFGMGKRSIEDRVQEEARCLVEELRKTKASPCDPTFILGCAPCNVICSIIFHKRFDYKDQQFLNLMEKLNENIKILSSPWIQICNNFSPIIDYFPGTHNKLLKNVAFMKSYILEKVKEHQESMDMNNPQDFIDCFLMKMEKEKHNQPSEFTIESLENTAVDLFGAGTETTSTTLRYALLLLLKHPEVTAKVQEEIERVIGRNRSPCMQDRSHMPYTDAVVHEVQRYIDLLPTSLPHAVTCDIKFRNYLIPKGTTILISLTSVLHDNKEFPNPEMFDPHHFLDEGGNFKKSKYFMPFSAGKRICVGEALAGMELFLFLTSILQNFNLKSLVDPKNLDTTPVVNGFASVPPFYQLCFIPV

Consider `C=CCC(O)(C#Cc1ccccc1)c1ccccc1` (centres undefined), for which the Potency result in assay [1], in [2], in assay [3] and in assay [4] was “inactive” each time.
Consider `C[C@H](ON=C1[C@H]2CCn3c(=O)n(-c4ccccc4)c(=O)n3[C@@H]2[C@H](O)[C@@H]2O[C@H]12)c1cn([C@H](CO)Cc2ccccc2)nn1`, for which the Potency entry in [1], in [2], in assay [3], in [5] and in [4] was “inactive” in each case.
For `C[C@@H](ON=C1[C@H]2CCn3c(=O)n(-c4ccccc4)c(=O)n3[C@@H]2[C@H](O)[C@@H]2O[C@H]12)c1cn([C@@H]2COC[C@@H]2O)nn1`, the Potency result in [1], in [2], in assay [3] and in assay [4] was “inactive” each time.
As to `COc1ccc(-c2cnnc(CCCn3ccnc3-c3ccccc3)n2)cc1`, the Potency in [6] is 6.31 µM (active). In addition, the activity change, positive = activation in assay [7] is -71.9% [at 11.4 µM]. In addition, the Potency entry in assay [1], in [8] and in assay [4] was “inactive” in each case.
On to `COCCN1C(=NCC(C)C)NC(c2ccccc2)C(C(=O)OC)=C1C` (centres undefined), for which the Potency entry in assay [1], in assay [2], in [3] and in assay [4] was “inactive” throughout.
`COC(=O)CCCC1=CC2=C(c3ccccc3)C(=O)C(C)(OC(=O)C3CCCC3)C(=O)C2=CN1CCCCO` (centres undefined): the Potency result in [1], in [2], in assay [3], in assay [5] and in assay [4] was “inactive” throughout.
For the compound `CCN(CCNC(=O)[C@H]1C=C(OC)C(=O)C[C@@H]2c3ccccc3C[C@]12C)C(C)=O`, the Potency result in [1], in assay [2], in [3], in [5] and in assay [4] was “inactive” in each case.
Consider `C[C@@H]1CC2=CCCC2[C@]2(O1)C(=O)Nc1cccc(Br)c12` (some centres undefined), for which the Potency result in assay [1], in assay [2], in [3], in [5] and in assay [4] was “inactive” each time.
For the compound `Cc1cc2c(c(=O)n1Cc1ccccc1)[C@H]1O[C@](CCCCN3C(=O)c4ccccc4C3=O)(Cc3c1ccc1ccccc31)O2`, the Potency was 1.69 µM (active) in assay [1], 1.51 µM (active) in assay [2], 1.51 µM (active) in assay [3] and 1.69 µM (active) in [5]. In addition, in assay [4], the Potency entry is “inactive”.
For `COc1ccc(-c2nc3c(c4c2C[C@H](c2ccccc2)OC4)CN(C(=O)c2cc(I)ccc2F)CC3)c(C)c1`, the activity, negative = inhibition in [1] is -3.98% [at 1.12 µM]. The Potency in assay [2] is 1.9 µM (active). Besides, the Potency entry in assay [4] is “inactive”.
For the compound `COC(=O)N[C@@H](c1cccc(F)c1)[C@@H](C)[N+](=O)[O-]`, the Potency entry in assay [1], in assay [2], in assay [3], in assay [5] and in [4] was “inactive” throughout.
`CCCCCCCc1cc2c(cn1)C(=O)C(C)(OC(C)=O)C(O)=C2Cl` (centres undefined): the Potency in assay [1] is 1.89 µM (active); in assay [2] it was 0.953 µM (active). Also, the Potency result in [4] was “inactive”.
Regarding `CCN(CC)CCCN=C1NC(c2cccc(C(F)(F)F)c2)C(C(=O)OC)=C(C)N1CC` (centres undefined), the Potency entry in assay [1], in assay [2], in assay [3], in [5] and in assay [4] was “inactive” throughout.
Take `C[C@@H]1CC[C@H]2C(=O)N3[C@@H](CC[C@@H](C)[C@@H]3c3ccc(Br)cc3)C(=O)N2[C@@H]1c1ccc(Br)cc1`: in [9], the Potency was 3.98 µM (active). In addition, in assay [7], the activity change, positive = activation is -42.7% [at 11.4 µM]. In addition, the Potency entry in assay [1], in assay [8], in assay [5] and in [4] was “inactive” in each case.
Consider `CCCCCCC1=Cc2cc(OC)c(OC)cc2C(C(C(C)=O)C(=O)OCC)O1` (centres undefined), for which the activity change, negative = inhibition in [9] is 25.3% [at 11.4 µM]. Further, in assay [7], the activity change, positive = activation was -42.2% [at 11.4 µM]. In addition, the Potency in assay [10] is 1.58 µM (active). In addition, the Potency entry in assay [1], in assay [8], in assay [5] and in [4] was “inactive” throughout.
For `CCO[C@H](c1cc(OC)cc([N+](=O)[O-])c1OC)[C@H](C)[C@@H](OC)[C@H](C)C=CCC(=O)OC`, the Potency result in assay [1], in [2] and in assay [4] was “inactive” in each case.
Consider `CCOC(=O)C1=CN(CCC=C(C)C)C(=O)NC1c1ccccc1` (centres undefined), for which the Potency entry in assay [1], in [2], in assay [3], in [5] and in assay [4] was “inactive” throughout.
With `CC(C)=CCC12CC3[C@@H](O)C(C(=O)c4ccccc4)(C1=O)C(=O)C(CC=C(C)C)(C2=O)C3(C)C` (some centres undefined), the Potency entry in [1], in assay [2] and in [4] was “inactive” each time.
For `CCOC(=O)CN1C(=O)NC(c2cccc(C(F)(F)F)c2)C(C(=O)OC)=C1C` (centres undefined), the Potency entry in [1], in assay [2], in assay [3], in assay [5] and in [4] was “inactive” throughout.
With `COC(=O)C1=C(C)N(Cc2ccccc2)C(=NCCc2c[nH]c3ccccc23)NC1c1ccc(Br)cc1` (centres undefined), the Potency entry in assay [1], in assay [2], in assay [3], in assay [5] and in assay [4] was “inactive” in each case.
With `CC=COC(=O)N[C@@H](c1ccccc1)[C@]1(C(C)=O)CCOC1=O`, the Potency entry in assay [1], in assay [2], in assay [3], in [5] and in assay [4] was “inactive” in each case.
Turning to `COC(=O)C1(C)C=C(Nc2ccc(OC)cc2)C(=O)N1c1ccc(OC)cc1` (centres undefined), the Potency result in [1], in assay [2], in [3], in assay [5] and in [4] was “inactive” each time.
In the case of `CCOC(=O)CN1C(=O)C2(CC(C)=C[C@@H](C)O2)c2c(Br)cccc21` (some centres undefined), the Potency entry in assay [1], in [2], in assay [3], in [5] and in assay [4] was “inactive” throughout.
For the compound `CCCC[C@]12Cc3ccccc3[C@H](O1)c1c(cc(-c3ccccc3)oc1=O)O2`, the values for the Potency in assay [1] and in assay [2] were 1.69 µM (active) and 1.9 µM (active), respectively. Besides, the Potency result in assay [4] is “inactive”.
For the compound `CCN1C(=O)NC(c2ccc(Br)cc2)C(C(C)=O)=C1C` (centres undefined), the Potency entry in assay [1], in assay [2], in [3], in [5] and in assay [4] was “inactive” in each case.
Regarding `CC(C)(C)OC(=O)NCCCC1=CC2=CC(=O)C(C)(O)C(=O)C2=CO1` (centres undefined), the Potency result in assay [1], in assay [2], in [3], in [5] and in assay [4] was “inactive” in each case.
Turning to `COC(=O)N1C2CC3(C)CC(=O)CC1(C)C3c1ccccc12` (centres undefined), the Potency result in assay [1], in assay [2], in [3] and in assay [4] was “inactive” in each case.
Turning to `COC(=O)N[C@@H](C=Cc1ccccc1)[C@@H](C)[N+](=O)[O-]`, the Potency result in [1], in [2], in [3], in assay [5] and in assay [4] was “inactive” throughout.
